The record followed here is the supplement of paper PMC8975748.

Counter-ions that a name gives are not always drawn.

The test system of the assay is Saccharomyces cerevisiae BY4741 SeMeCo community. In words: z-score of subpopulation abundance vs DMSO median, subpopulation auxotrophic for HLU; higher = larger share of this subpopulation than in DMSO controls. Particulars: 10 µM; 24 h; SM minimal medium; subpopulation (auxotrophy): HLU. The method, then:
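Fluorescent four-plasmid SeMeCo (self-establishing metabolically cooperating S. cerevisiae BY4741 community; plasmids pH-mRuby2, pL-mWasabi, pU-eCFP, pM-TagRFP657) was grown 24 h in minimal SM medium with each Selleck FDA-approved drug at 10 µM in 384-well plates. Cells were fixed and imaged by high-content confocal microscopy. For each auxotrophic subpopulation (and the prototroph), a z-score gives the deviation from the DMSO vehicle-control population median.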
Consider `CN[C@@H]1[C@H](O[C@H]2[C@H](O[C@H]3[C@H](O)[C@@H](O)[C@H](NC(=N)N)[C@@H](O)[C@@H]3NC(=N)N)O[C@@H](C)[C@]2(O)CO)O[C@@H](CO)[C@H](O)[C@H]1O` [Dihydrostreptomycin sulfate], for which the “z-score of subpopulation abundance” value is -1. The value for `Nc1ccc(S(=O)(=O)Nc2ccnn2-c2ccccc2)cc1` [Sulfaphenazole] was -0.27; that for `Nc1nc2[nH]cc(CCc3ccc(C(=O)N[C@@H](CCC(=O)O)C(=O)O)cc3)c2c(=O)[nH]1` [Pemetrexed Disodium Hydrate] was 11.4.

Take `Cc1ccc(Nc2c(F)cccc2Cl)c(CC(=O)O)c1` [Lumiracoxib]: the “z-score of subpopulation abundance” value is -0.53. The value for `CC(=O)O[C@H]1C[C@@H]2CC[C@@H]3[C@H](CC[C@@]4(C)[C@H]3C[C@H]([N+]3(C)CCCCC3)[C@@H]4OC(C)=O)[C@@]2(C)C[C@@H]1N1CCCCC1` [Vecuronium Bromide] was -0.64; that for `CN(C/C=C/C#CC(C)(C)C)Cc1cccc2ccccc12` [Terbinafine HCl] was -0.09; that for `O=C1C(=O)c2ccccc2C(O)=C1C1CCC(c2ccc(Cl)cc2)CC1` (stereo not given) [Atovaquone] was 1.94. Next, `Cc1c(OCC(F)(F)F)ccnc1C[S+]([O-])c1nc2ccccc2[nH]1` (stereo not given) [Lansoprazole]: 0.76; `Nc1ccc(S(=O)(=O)Nc2ncccn2)cc1` [Sodium sulfadiazine]: 0.17; `CNCC[C@H](Oc1cccc2ccccc12)c1cccs1` [Duloxetine]: -1.41.

With `COc1cc(O)c(C(=O)Nc2nc(C(=O)NCCN(C(C)C)C(C)C)cs2)cc1OC` [Acotiamide], the “z-score of subpopulation abundance” value was found to be 1.61. Regarding `CC(c1cc2ccccc2s1)N(O)C(N)=O` (stereo not given) [Zileuton], the “z-score of subpopulation abundance” value came to 0.44. The value for `COCCCOc1ccnc(C[S+]([O-])c2nc3ccccc3[nH]2)c1C` (stereo not given) [Rebeprazole sodium] was 1.09; that for `CCCN[C@H]1CCc2nc(N)sc2C1` [Pramipexole 2HCl Monohydrate] was -0.47; that for `CN1CCc2cc3c(cc2C(=O)Cc2ccc4c(c2C1)OCO4)OCO3` [Protopine] was 0.88. The value for `CC1(C)S[C@@H]2[C@H](NC(=O)Cc3ccccc3)C(=O)N2[C@H]1C(=O)O.CCN(CC)CCOC(=O)c1ccc(N)cc1` [Penicillin G Procaine] was 0.81. The value for `CCCOc1ccc2c(c1)CC[C@@H]1[C@@H]2CC[C@]2(C)[C@@H](OC)CC[C@@H]12` [Promestriene] was 0.6; that for `Clc1ccccc1C(c1ccccc1)(c1ccccc1)n1ccnc1` [Clotrimazole] was 3.78; that for `CC[C@H]1OC(=O)[C@H](C)[C@@H](O[C@H]2C[C@@](C)(OC)[C@@H](O)[C@H](C)O2)[C@H](C)[C@@H](O[C@@H]2O[C@H](C)C[C@H](N(C)C)[C@H]2O)[C@](C)(O)C[C@@H](C)CN(C)[C@H](C)[C@@H](O)[C@]1(C)O` [Azithromycin] was -0.06. For the molecule `CCCCC(F)(F)[C@@]1(O)CC[C@H]2[C@@H](CC(=O)[C@@H]2CCCCCCC(=O)O)O1` [Lubiprostone], the “z-score of subpopulation abundance” value was -0.93.

Regarding `C[C@@H](O)[C@H]1C(=O)N2C(C(=O)O)=C([C@H]3CCCO3)S[C@H]12` [Faropenem Sodium], the “z-score of subpopulation abundance” value was found to be 0.66. Next, `N=C(N)NS(=O)(=O)c1ccc(N)cc1` [Sulfaguanidine]: -0.69; `CN(C)CCCN1c2ccccc2Sc2ccc(Cl)cc21` [Chlorpromazine HCl]: -0.85. For the molecule `CN[C@@H]1[C@H](O)[C@H](NC)[C@H]2O[C@@]3(O)C(=O)C[C@@H](C)O[C@H]3O[C@@H]2[C@H]1O` [Spectinomycin 2HCl], the “z-score of subpopulation abundance” value was 0.02. Next, `CCn1cc(C(=O)O)c(=O)c2cc(F)c(N3CCNCC3)cc21` [Norfloxacin]: -0.16; `O=C1[C@H]2CCCC[C@H]2C(=O)N1CCCCN1CCN(c2nsc3ccccc23)CC1` [Perospirone hydrochloride]: 0.2; `CN(C)CCCC1(c2ccc(F)cc2)OCc2cc(C#N)ccc21` (stereo not given) [Citalopram HBr]: 0.43. The value for `CCc1nc(N)nc(N)c1-c1ccc(Cl)cc1` [Pyrimethamine] was 0; that for `CCc1c2c(nc3ccc(OC(=O)N4CCC(N5CCCCC5)CC4)cc13)-c1cc3c(c(=O)n1C2)COC(=O)[C@]3(O)CC` [Irinotecan HCl Trihydrate] was -0.35; that for `Cc1c(S(=O)(=O)O)oc2c1C(=O)C(=O)c1c-2ccc2c1CCCC2(C)C` [Tanshinone IIA sulfonate (sodium)] was -0.84. For the molecule `C[C@H]1c2cccc(O)c2C(O)=C2C(=O)[C@]3(O)C(O)=C(C(N)=O)C(=O)[C@@H](N(C)C)[C@@H]3[C@@H](O)[C@@H]21` [Doxycycline monohydrate], the “z-score of subpopulation abundance” value is -0.54. With `COc1ccc2cc3[n+](cc2c1OC)CCc1cc2c(cc1-3)OCO2` [Berberine chloride], the “z-score of subpopulation abundance” value stood at 0.27.

In the case of `COc1ccc(CN2CCN(C(c3ccc(F)cc3)c3ccc(F)cc3)CC2)c(OC)c1OC` [Lomerizine 2HCl], the “z-score of subpopulation abundance” value was 0.88. The value for `C[C@H]1c2cccc(O)c2C(O)=C2C(=O)[C@]3(O)C(O)=C(C(N)=O)C(=O)[C@@H](N(C)C)[C@@H]3[C@@H](O)[C@@H]21` [Doxycycline] was -0.24; that for `CC[C@@H]1/C=C(\C)C[C@H](C)C[C@H](OC)[C@H]2O[C@@](O)(C(=O)C(=O)N3CCCC[C@H]3C(=O)O[C@H](/C(C)=C/[C@@H]3CC[C@@H](O)[C@H](OC)C3)[C@H](C)[C@@H](O)CC1=O)[C@H](C)C[C@@H]2OC` [Ascomycin (FK520)] was 2.5.

For `CC[C@@]1(O)C(=O)OCc2c1cc1n(c2=O)Cc2cc3c(CN(C)C)c(O)ccc3nc2-1` [Topotecan HCl], the “z-score of subpopulation abundance” value is -0.87. As for `C1N2CN3CN1CN(C2)C3` [Methenamine], the “z-score of subpopulation abundance” value is -0.02.

In the case of `COc1cc(O)c(C(=O)Nc2nc(C(=O)NCCN(C(C)C)C(C)C)cs2)cc1OC` [Acotiamide hydrochloride], the “z-score of subpopulation abundance” value stood at 0.19.

Take `Cc1noc(NS(=O)(=O)c2ccc(N)cc2)c1C` [Sulfisoxazole]: the “z-score of subpopulation abundance” value turned out to be 0.89. As for `C[C@@H]1C/C=C/C=C/C=C/C=C/[C@H](O[C@@H]2O[C@H](C)[C@@H](O)[C@H](N)[C@@H]2O)C[C@@H]2O[C@](O)(C[C@@H](O)C[C@H]3O[C@@H]3/C=C/C(=O)O1)C[C@H](O)[C@H]2C(=O)O` [Natamycin], the “z-score of subpopulation abundance” value worked out at 22.7.
